The whole screen tested about 190,000 compounds, of which about 130 (0.068%) were called active. Rule as the data show it: active = inhibition above about 40%; inactive = the rest. For the sample, actives were picked, then their nearest neighbours and some compounds at random.

For the assay, the target named is ATP-dependent translocase ABCB1 (Homo sapiens) (UniProt P08183). Kind of assay: ABCB1 efflux pump inhibitors, primary screen, cell-based, multiplex, flow cytometry, ABCG2 counter-screen (AID 1326).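 Also: 0% = vehicle and 100% = reference inhibitor; higher value means more JC-1 retained so stronger ABCB1 efflux block.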 Conditions: CCRF-Adr cells, JC-1 efflux, at 6.6 µM, stronger effect = higher value. For orientation: In flow cytometry, cells or beads pass a laser one at a time.
ATP-dependent translocase ABCB1 (Homo sapiens), sequence (P08183 whole entry, looked up): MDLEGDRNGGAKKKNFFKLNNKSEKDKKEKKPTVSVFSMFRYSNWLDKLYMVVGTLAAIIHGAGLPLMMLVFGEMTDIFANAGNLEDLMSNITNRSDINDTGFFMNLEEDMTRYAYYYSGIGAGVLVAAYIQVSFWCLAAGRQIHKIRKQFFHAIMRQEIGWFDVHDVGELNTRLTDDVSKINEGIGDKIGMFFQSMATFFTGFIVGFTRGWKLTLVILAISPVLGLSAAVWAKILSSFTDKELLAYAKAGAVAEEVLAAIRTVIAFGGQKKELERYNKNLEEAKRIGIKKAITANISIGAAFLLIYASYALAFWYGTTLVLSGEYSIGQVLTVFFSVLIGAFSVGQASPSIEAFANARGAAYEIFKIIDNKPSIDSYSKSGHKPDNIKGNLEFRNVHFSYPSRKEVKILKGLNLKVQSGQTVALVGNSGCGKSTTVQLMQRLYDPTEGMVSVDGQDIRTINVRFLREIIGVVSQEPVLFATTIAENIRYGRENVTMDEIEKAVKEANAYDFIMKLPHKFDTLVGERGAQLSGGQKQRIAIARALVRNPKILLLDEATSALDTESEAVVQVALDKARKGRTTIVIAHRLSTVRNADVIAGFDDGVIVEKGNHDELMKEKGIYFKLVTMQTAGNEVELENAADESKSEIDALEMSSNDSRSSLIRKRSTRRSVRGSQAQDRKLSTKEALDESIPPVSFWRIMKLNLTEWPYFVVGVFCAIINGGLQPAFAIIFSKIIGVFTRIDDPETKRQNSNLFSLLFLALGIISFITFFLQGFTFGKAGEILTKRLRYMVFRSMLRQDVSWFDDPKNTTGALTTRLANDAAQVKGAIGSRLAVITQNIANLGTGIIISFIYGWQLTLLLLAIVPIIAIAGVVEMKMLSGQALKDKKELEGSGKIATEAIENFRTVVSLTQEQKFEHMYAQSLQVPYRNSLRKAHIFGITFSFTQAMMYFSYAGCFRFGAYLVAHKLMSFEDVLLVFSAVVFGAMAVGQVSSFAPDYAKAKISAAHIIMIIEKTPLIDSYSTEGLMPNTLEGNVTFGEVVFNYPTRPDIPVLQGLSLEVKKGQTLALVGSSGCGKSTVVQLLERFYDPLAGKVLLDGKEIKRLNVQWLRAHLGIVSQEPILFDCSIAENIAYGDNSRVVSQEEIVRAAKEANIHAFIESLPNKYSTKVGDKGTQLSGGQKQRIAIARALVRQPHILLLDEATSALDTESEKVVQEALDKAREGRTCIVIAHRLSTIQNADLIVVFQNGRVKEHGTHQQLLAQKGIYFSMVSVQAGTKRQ
A word on the inhibition: it is the relative decrease from the control value, in per cent. In the case of `C=CCc1cccc2cc(C(=O)NC3CCCC3)c(=O)oc12`, the inhibition was 1.75% (inactive).
Consider `CC1=CC(=C(C#N)c2nc3ccccc3s2)C=C(C)N1c1ccc(F)cc1F`, for which the inhibition was -0.7% (inactive).
Regarding `C/C(=N/OC(=O)c1cccc(C(F)(F)F)c1)c1cnccn1`, the inhibition was -0.43% (inactive).
For `COc1ccc(C2=NN(C(=O)CCC(=O)O)C(c3cccs3)C2)cc1OC` (centres undefined), the inhibition was 0.01% (inactive).
In the case of `N#Cc1ccccc1NC(=O)c1cccc(COc2ccc(Cl)cc2Cl)c1`, the inhibition was -0.17% (inactive).
Consider `COc1cc(NC(=S)NCc2ccc(S(N)(=O)=O)cc2)cc(OC)c1`, for which the inhibition was -0.49% (inactive).
As for `CCn1c(SCC(=O)Nc2nccs2)nnc1-c1ccco1`, the inhibition was 0.22% (inactive).
On to `CSc1ncccc1C(=O)N1CCCC(CCC(=O)NCc2ccccc2F)C1` (centres undefined), for which the inhibition was -0.56% (inactive).
`CC[C@H](C)[C@@H](C(=O)N1CCNCC1)n1cc([C@@H](N)Cc2ccc(O)cc2)nn1`: the inhibition is 0.31% (inactive).
The same measure for `NS(=O)(=O)c1ccc(CCNC(=O)c2ccc(Cl)cc2[N+](=O)[O-])cc1`: 1.3% (inactive); for `Cc1cc(C)cc(C(=O)NC(=S)Nc2ccc3[nH]c(=O)[nH]c3c2)c1`: -0.17% (inactive).
Turning to `CCOc1ccc(C(=O)Nc2cccc(SC)c2)cc1`, the inhibition is 0.08% (inactive).
For the molecule `Cc1ccc(CNC(=O)CCNS(=O)(=O)c2ccc(Br)s2)cc1`, the inhibition is -0.56% (inactive).
Regarding `CN1CCN(/N=C/c2ccc(C#N)cc2)CC1`, the inhibition is 1.07% (inactive).
The figure for `CNC(=S)N1CCC(NC(=O)C(Cc2ccc(F)cc2)NC(C)=O)CC1` (centres undefined) is 0.7% (inactive); for `CCN1/C(=C\c2ccc3ccccc3[n+]2CC)Sc2cc(C)ccc21` it is 19.6% (inactive).
The figure for `CCc1nnc(NC(=O)CSc2nnnn2-c2cccc(C(C)=O)c2)s1` is 0.21% (inactive); for `COc1ccc(C(=O)COC(=O)c2nn(C)c(=O)c3ccccc23)c(OC)c1` it is 0.19% (inactive); for `CCN(CC)CCNS(=O)(=O)c1ccc(/C=C/C(=O)O)cc1` it is 0.17% (inactive).
The figure for `COCCNC(=S)N/N=C/c1c(C)[nH]c2ccccc12` is -0.55% (inactive); for `CCOc1cnc(C(=O)NNC(=O)c2ccccc2Br)o1` it is -0.12% (inactive).
As to `CCOc1ccc2nc(NC(=O)c3cc([N+](=O)[O-])ccc3N3CCOCC3)sc2c1`, the inhibition was -1.41% (inactive).
`CCn1c(COc2c(C)cccc2C)nnc1SCc1nc2ccccc2c(=O)[nH]1`: the inhibition was 0.72% (inactive).
As to `COC(=O)c1cc(NC(=O)CN2CCN(C(C)=O)CC2)cc(C(=O)OC)c1`, the inhibition was 1.14% (inactive).
As for `Cc1ccccc1NC(=O)c1nn(-c2ccc(F)c(F)c2)ccc1=O`, the inhibition was 0.58% (inactive).
With `O=C(CN(C(=O)c1csnn1)c1cccc(F)c1)NCc1ccc(F)cc1`, the inhibition is 1.22% (inactive).
The figure for `Cc1ccc(OCC(O)CN2CCN(CC(O)COc3ccc(C)cc3Cl)CC2)c(Cl)c1` (centres undefined) is 77.3% (active).
With `S=c1[nH]nc(NCCc2ccccc2)s1`, the inhibition is -0.12% (inactive).
In the case of `CC(C)(C)OC(=O)N1CCC(NC(=O)c2[nH]cnc2C(=O)N[C@@H](Cc2ccccc2)C(=O)OCc2ccccc2)CC1`, the inhibition is 15.7% (inactive).
Regarding `COc1ccccc1N1CCN(/N=C\C(Br)=C\c2ccccc2)CC1`, the inhibition was 0.81% (inactive).
On to `CN1CCN(C(c2cc3cc4c(cc3[nH]c2=O)OCCO4)c2nnnn2C2CCCC2)CC1` (centres undefined), for which the inhibition is 0.88% (inactive).
For `N#Cc1c(NC(=O)c2ccc(N3CCOCC3)c([N+](=O)[O-])c2)sc2c1CCCC2`, the inhibition is 0.71% (inactive).
Regarding `NC(=O)COC(=O)c1sc2cc(F)ccc2c1Cl`, the inhibition was -0.04% (inactive).
Turning to `COc1ccc(S(=O)(=O)N(C)CC(=O)N2CCCC2)cc1Cl`, the inhibition is 1.26% (inactive).
In the case of `COCCCNC(NC(=O)c1ccc(OC)cc1)C(Cl)(Cl)Cl` (centres undefined), the inhibition was 0.77% (inactive).
The same measure for `Cc1ccc2c(c1)C1CN(C)CCC1N2C(=S)Nc1ccc(Cl)cc1Cl` (centres undefined): -0.2% (inactive).
Turning to `CSc1ccc(/C=N/NC(=O)c2cccc(Cl)c2)cc1`, the inhibition is -0.32% (inactive).
With `COc1ccc(Cl)cc1NC(=O)C(C)N1CCc2ccccc21` (centres undefined), the inhibition is 0.39% (inactive).
For the molecule `CC(C)CCN1CCN(C/C=C/c2ccco2)CC1CCO` (centres undefined), the inhibition is 0.24% (inactive).
On to `Cc1ccccc1Nc1scc(-c2ccc(Br)cc2)[n+]1-c1ccccc1C`, for which the inhibition is -2.63% (inactive).
As to `O=S(=O)(c1ccccc1)c1nc(-c2ccccc2F)oc1NCc1cccnc1`, the inhibition is 5.26% (inactive).
The figure for `Cc1nc(S(=O)(=O)c2ccc(Br)cc2)nc2c1CCC2` is 0.58% (inactive).
The figure for `COC(=O)c1c(C(=O)OC)c(-c2cccc(C)c2)n2c1CS(=O)C2` (centres undefined) is 0.19% (inactive); for `COc1cc(C(=O)NCc2nnc(SCC(=O)Nc3nc4ccc(C)cc4s3)o2)cc(OC)c1OC` it is -2.31% (inactive).
With `CCC1CCCCN1S(=O)(=O)Cc1ccccc1Cl` (centres undefined), the inhibition is 2.08% (inactive).
As for `COC(=O)CC1=NN(c2nc(C)cc(C)n2)C(=O)C1`, the inhibition was 3.04% (inactive).
The same measure for `Cc1ccc(C(=O)N/C(=C/c2cccnc2)C(=O)O)cc1`: 0.02% (inactive); for `Cc1nnc(SCCCCSc2nnc(C)c(=O)[nH]2)[nH]c1=O`: 1.4% (inactive).
The same measure for `CN(C)c1ccc(/C=N/NC(=O)C(O)c2ccc(Br)cc2)cc1` (centres undefined): 0.7% (inactive).
